Results reported in PMC4336329 (PLoS ONE, 2015).
The whole screen tested about 310,000 compounds, of which about 14,000 (4.5%) showed an effect of 50% or more. The effect is printed as a negative number. The sample holds strong results, similar compounds and a random draw of the others, so the mix is not that of the screen.

Molecular target: human ether-à-go-go-related gene (hERG) potassium channel (human, UniProt Q12809)
Assay: primary screen, population patch clamp on CHO cells stably expressing hERG; higher = less effect of the substance
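Further: peak tail current of the secondary pulse compared with the same well before compound.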

human ether-à-go-go-related gene (hERG) potassium channel, sequence (Q12809 whole entry, looked up): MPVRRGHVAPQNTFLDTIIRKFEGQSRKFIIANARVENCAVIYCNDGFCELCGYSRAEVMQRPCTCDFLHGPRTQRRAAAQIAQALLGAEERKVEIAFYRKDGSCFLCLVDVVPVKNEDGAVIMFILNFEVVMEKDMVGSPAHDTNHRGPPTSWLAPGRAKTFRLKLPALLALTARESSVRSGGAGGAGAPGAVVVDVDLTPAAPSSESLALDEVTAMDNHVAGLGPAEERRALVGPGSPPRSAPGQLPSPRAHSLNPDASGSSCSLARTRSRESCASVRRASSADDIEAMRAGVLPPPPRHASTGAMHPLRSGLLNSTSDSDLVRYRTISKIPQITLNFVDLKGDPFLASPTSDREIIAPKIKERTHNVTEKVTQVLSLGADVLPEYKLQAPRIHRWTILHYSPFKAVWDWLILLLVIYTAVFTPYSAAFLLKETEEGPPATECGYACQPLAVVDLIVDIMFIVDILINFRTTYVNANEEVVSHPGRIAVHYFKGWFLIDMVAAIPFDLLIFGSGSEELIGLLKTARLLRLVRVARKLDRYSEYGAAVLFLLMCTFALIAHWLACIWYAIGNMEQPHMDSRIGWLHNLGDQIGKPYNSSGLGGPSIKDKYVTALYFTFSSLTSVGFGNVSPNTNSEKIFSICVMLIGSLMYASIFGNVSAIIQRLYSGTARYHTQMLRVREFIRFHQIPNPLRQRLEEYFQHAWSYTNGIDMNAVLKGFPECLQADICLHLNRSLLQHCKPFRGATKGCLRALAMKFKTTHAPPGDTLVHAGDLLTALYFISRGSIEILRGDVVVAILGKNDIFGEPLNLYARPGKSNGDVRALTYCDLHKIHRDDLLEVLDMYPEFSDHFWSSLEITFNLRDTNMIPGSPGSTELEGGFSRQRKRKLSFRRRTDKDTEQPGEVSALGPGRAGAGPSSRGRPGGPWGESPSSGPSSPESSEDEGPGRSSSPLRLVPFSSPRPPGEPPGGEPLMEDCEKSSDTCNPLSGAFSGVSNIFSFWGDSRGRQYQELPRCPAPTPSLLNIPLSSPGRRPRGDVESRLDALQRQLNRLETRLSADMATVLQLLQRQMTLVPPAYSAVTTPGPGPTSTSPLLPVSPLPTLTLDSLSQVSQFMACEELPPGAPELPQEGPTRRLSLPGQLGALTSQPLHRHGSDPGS

| SMILES | hERG current change (%, negative = inhibition) at 10uM |
| --- | --- |
| COc1ccc(CNC(=O)C23CN(Cc4ccccc4)CC2C(c2ccc([N+](=O)[O-])cc2)=NO3)cc1 (centres unmarked) | -40.5% |
| Cc1nn(-c2ccccc2)c(Cl)c1C(=O)N1CCN(c2ncnc3c2cnn3-c2ccccc2)CC1 | -29.1% |
| COc1cccc(CNC(=O)CCC2CCCN(C(=O)c3cc4ccccc4o3)C2)c1 (centres unmarked) | -47.7% |
| CCCn1c(=N)c(C(=O)NCc2ccc3c(c2)OCO3)cc2c(=O)n3cccc(C)c3nc21 | -76.5% |
| Cc1ccc(N(CC(=O)N2CCOCC2)S(=O)(=O)c2ccccc2)cc1 | -2.35% |
| Cc1ccc(C)c2[nH]c(=O)c(CN(CCN3CCCC3)C(=O)Nc3ccc(F)cc3)cc12 | -75.7% |
| Cc1ccc(NC(=O)C2CCCN(c3ncccn3)C2)cc1F (centres unmarked) | -0.00042% |
| Cc1c(NC(=O)c2cc3nc(-c4ccc(Br)cc4)cc(C(F)(F)F)n3n2)c(=O)n(-c2ccccc2)n1C | -33.9% |
| COc1ccc(C(c2oc(CO)cc(=O)c2O)c2oc(CO)cc(=O)c2O)cc1OC | 14.3% |
| COCCCNC(=S)N1CCN(c2ccccc2)CC1 | 12.9% |
| C=CCn1c(=NC(=O)C2CCCCC2)sc2cc(NC(C)=O)ccc21 | -2.15% |
| CCn1nc(C)c(CNCc2cn[nH]c2-c2cc3ccccc3o2)c1C | -19% |
| CC(CN1CCCCC1)c1ccccc1.O=C(O)C(=O)O (centres unmarked) | 13.1% |
| Cc1ccc(SCC2=NN(c3nc(C)cc(C)n3)C(=O)C2)cc1 | -16% |
| COc1ccc(NC(=S)Nc2ccccn2)cc1 | 13.5% |
| O=C1/C(=C2\C(=O)N(Cc3ccc(F)cc3)c3ccccc32)SC(=S)N1CCS(=O)(=O)O | 4.31% |
| Cc1ccc(C)c(NC(=O)CN2C(=O)COc3ccc(S(=O)(=O)N4CCCC4)cc32)c1 | -0.517% |
| O=C1N/C(=N\N=C\c2ccco2)SC1Cc1ccc(F)cc1 (centres unmarked) | 14% |
| CC(=O)Nc1ccc(NC(=O)C2CCCN(c3ncccn3)C2)cc1 (centres unmarked) | 2.63% |
| Cc1ccc(CSCCNC(=O)c2ccc(Cl)c(S(=O)(=O)N3CCOCC3)c2)cc1 | -40.5% |
| Cc1cccc(N2CCc3c2nc2ccccc2c3N)c1.O=C(O)C(=O)O | -53.7% |

| SMILES | hERG current change (%, negative = inhibition) at 10uM |
| --- | --- |
| Cc1[nH][nH]c(=O)c1C(c1ccc(O)c(Br)c1)c1c(C)[nH][nH]c1=O | 4.34% |
| O=C(NCc1ccc(F)cc1)C1CCN(C(=O)Nc2ccc(F)cc2)CC1 | -49.2% |
| C=CCOC(=O)C(C#N)c1nc2ccccc2nc1N1CCN(Cc2ccccc2)CC1 (centres unmarked) | -62.1% |
| Cc1cc(C)nc(NS(=O)(=O)c2ccc(N3Cc4ccccc4C3=O)cc2)n1 | 12.2% |
| N/C(=N\OC(=O)c1ccc2ccccc2c1)c1ccccn1 | 28.3% |
| O=c1[nH]c2ccccc2n1CCCN1CCC(n2c(=O)[nH]c3cc(Cl)ccc32)CC1 | -65.5% |
| O=C(COc1ccc(Cl)cc1)NCC(=O)N/N=C/c1cccs1 | 12% |
| COc1ccccc1N1CCN(Cc2ccc(Cl)cc2Cl)CC1 | -12.7% |
| COc1ccccc1OCCCCN1CCN(C(c2ccccc2)c2ccccc2)CC1.O=C(O)C(=O)O | -73% |
| COc1ccc(CCC(=O)NNC(=O)Nc2ccccc2Cl)cc1 | 4.25% |
| CN1CCN(C(=O)c2cc3nc(-c4ccccc4)cc(-c4ccccc4)n3n2)CC1 | -38.3% |
| O=C1CC(N2CCN(C3CCc4ccccc4C3)CC2)C(=O)N1c1ccccc1 (centres unmarked) | -64.6% |
| CN(C)S(=O)(=O)c1cc(S(=O)(=O)N(C)C)c(Cl)cc1N | -8.31% |
| COc1ccc(CSC2=NCCN2)cc1Br | 1.43% |
| O=C(CCC1N=C2c3ccccc3N=C(SCC(=O)NCC3CCCO3)N2C1=O)NCc1ccc(F)cc1 (centres unmarked) | 2.89% |
| CCCN(CC(=O)Nc1ccccc1C)C(=O)/C=C/c1ccc(OCC)c(OC)c1 | -46.7% |
| O=C(Nc1c2c(nn1-c1cccc(Cl)c1)CS(=O)(=O)C2)c1ccco1 | -37.9% |
| COc1ccc(N(CC(=O)Nc2ccccc2C(=O)N2CCCC2)S(=O)(=O)c2ccccc2)cc1 | -51.8% |
| CCOc1ccc(OCCNC(=O)c2oc3ccccc3c2COC)cc1 | -32.5% |
| CCN(CC)CCn1c2c(c(SCC(=O)Nc3nc4ccccc4s3)nc1=O)CCCC2 | -60.2% |
| Cc1cccn2c(=O)c(/C=C(\C#N)C(N)=O)c(N3CCCCCC3)nc12 | -13.2% |

| SMILES | hERG current change (%, negative = inhibition) at 10uM |
| --- | --- |
| Cc1onc(-c2ccccc2Cl)c1C(=O)Nc1cccc(-c2nc3ncccn3c2C)c1 | -63% |
| O=C(NC(=S)NC1CCCCCCCCCCC1)c1cccnc1 | -4.46% |
| Cl.O=S(=O)(NCCN1CCOCC1)c1cccc(C(F)(F)F)c1 | 5.32% |
| CCc1ccc(Nc2n[n+](-c3ccccc3)c(-c3cc(OC)c(OC)cc3Br)s2)cc1.[Cl-] | -55% |
| COc1c2c(nc3occc13)C(CC=C(C)C)(OC)C(O)CC2 (centres unmarked) | 5.5% |
| CN(C(=O)c1ccco1)c1nc(-c2ccc(Cl)cc2)cs1 | 8.09% |
| COc1ccc(S(=O)(=O)NNC(=O)Nc2ccc(C)cc2C)c(OC)c1 | -1.37% |
| CC(=O)c1ccc(N2CCN(c3ccc(S(=O)(=O)NCCCN(C)C)cc3[N+](=O)[O-])CC2)cc1 | -18.1% |
| COc1ccccc1C(=O)Nc1ccnn1C1CCN(CCCC2CCCC2)CC1 | -85.1% |
| Cc1noc(C)c1C(=O)Nc1nc2ccc(S(C)(=O)=O)cc2s1 | 2.86% |
| Cc1ccc(NC(=O)c2sc3nc(N4CCOCC4)c4c(c3c2N)CC(C)(C)OC4)cc1 | 5.7% |
| COc1ccc(-n2nc(C(=O)NCC(=O)NCCCN3CC(C)CC(C)C3)c3ccccc3c2=O)cc1OC (centres unmarked) | -34% |
| CN(C)S(=O)(=O)c1cccc(C(=O)NCC2(N3CCOCC3)CCCCC2)c1 | -13.4% |
| COc1ccc(CNc2nc3ccccc3n2CCN2CCCCC2)c(OC)c1 | -84.4% |
| CCn1cc(CN2CCC(C(=O)Nc3cccc(-c4cccc(F)c4)c3)CC2)cn1 | -66.4% |
| Cc1cc(C)cc(NC(=O)C(=O)NCCc2c[nH]c3ccccc23)c1 | 14.9% |
| Cc1ccc(-c2nc(C#N)c(NCCCn3ccnc3)o2)cc1 | -21.9% |
| CC(NC(=O)c1ccco1)c1ccc(-n2ccnc2)cc1 (centres unmarked) | -37% |
| O=C(CSc1ccccc1)N(c1ccc(Br)cc1)c1nccs1 | 10.8% |
| Cc1nc2c(C)cccc2c2c1CCS2 | 0.813% |
